What all share (design): scale not given: direction of the effect not stated beside the values
In assay [1] the target is Protein translocase subunit SecA (Escherichia coli (strain K12)) (UniProt P10408). The assay can be described thus: Assay to Identify E. coli SecA ATPase Inhibitors. The settings on record: 30 µM. Format: functional.
Assay [2] deals with T1, Ubiquitin-activating enzyme e1, putative (Leishmania donovani (strain BPK282A1)) (UniProt E9BSI1).
T1 sequence (whole entry): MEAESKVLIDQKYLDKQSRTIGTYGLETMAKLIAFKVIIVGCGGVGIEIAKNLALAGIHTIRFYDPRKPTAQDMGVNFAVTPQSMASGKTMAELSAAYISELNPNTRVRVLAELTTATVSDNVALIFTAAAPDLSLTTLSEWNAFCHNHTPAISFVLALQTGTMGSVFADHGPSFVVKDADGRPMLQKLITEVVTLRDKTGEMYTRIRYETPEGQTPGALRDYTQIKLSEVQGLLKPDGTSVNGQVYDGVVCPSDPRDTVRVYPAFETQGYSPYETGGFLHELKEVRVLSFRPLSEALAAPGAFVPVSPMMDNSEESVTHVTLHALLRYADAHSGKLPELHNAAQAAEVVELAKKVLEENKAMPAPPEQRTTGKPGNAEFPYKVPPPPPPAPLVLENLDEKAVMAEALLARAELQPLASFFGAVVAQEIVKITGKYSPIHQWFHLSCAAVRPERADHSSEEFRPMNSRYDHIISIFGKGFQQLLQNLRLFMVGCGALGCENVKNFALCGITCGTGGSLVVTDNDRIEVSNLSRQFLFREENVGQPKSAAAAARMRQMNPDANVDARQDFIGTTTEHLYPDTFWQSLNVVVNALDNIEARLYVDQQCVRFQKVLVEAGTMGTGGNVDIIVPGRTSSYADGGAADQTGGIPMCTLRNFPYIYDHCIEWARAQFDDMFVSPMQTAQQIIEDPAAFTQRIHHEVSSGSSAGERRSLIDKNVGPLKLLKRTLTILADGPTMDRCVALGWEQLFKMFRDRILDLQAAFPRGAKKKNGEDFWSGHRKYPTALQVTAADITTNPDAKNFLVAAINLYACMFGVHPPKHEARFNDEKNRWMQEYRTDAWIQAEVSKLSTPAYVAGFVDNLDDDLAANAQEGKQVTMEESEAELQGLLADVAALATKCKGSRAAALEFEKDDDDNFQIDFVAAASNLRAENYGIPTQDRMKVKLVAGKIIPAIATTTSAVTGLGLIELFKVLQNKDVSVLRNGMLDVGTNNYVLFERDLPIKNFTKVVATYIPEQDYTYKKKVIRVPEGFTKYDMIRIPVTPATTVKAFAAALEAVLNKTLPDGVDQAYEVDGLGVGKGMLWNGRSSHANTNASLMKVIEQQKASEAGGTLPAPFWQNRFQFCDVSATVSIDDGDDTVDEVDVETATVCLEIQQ
As to the kind of experiment: Leishmania donovani Ubiquitin Activating Enzyme (LdE1). Format: functional. The settings on record: 30 µM.

The target in assay [3] is Sialic acid-binding Ig-like lectin 9 (Homo sapiens) (UniProt Q9Y336). The assay can be described thus: Hs-Siglec9 ALPHAscreen SOP 20170721. The settings on record: 10 µM. (In general: In Alpha technology, singlet oxygen from a donor bead excites a nearby acceptor bead.)
The subject of another assay is Trypanosoma cruzi. As to the kind of experiment: Trypanosoma cruzi phosphomannomutase and mannose-1-phosphate guanylyltransferase assay. Format: functional. The settings on record: 10 µM.
Assay [4] deals with T2, Arginase-2, mitochondrial (Homo sapiens) (UniProt P78540).
T2 sequence (whole entry): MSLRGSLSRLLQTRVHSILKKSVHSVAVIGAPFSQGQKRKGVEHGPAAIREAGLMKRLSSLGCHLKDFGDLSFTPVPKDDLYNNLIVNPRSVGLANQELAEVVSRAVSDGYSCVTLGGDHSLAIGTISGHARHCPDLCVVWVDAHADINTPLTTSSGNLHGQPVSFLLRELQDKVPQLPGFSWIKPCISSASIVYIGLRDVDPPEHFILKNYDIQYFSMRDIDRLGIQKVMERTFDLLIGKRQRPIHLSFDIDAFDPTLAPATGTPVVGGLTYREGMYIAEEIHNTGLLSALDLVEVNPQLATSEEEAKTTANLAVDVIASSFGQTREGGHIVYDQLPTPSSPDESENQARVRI
As to the kind of experiment: in vitro enzyme assay to detect the production of urea directly proportional to the activity of Arginase II. Also: in the data most compounds retested in dose-response had high values. The settings on record: 33.3 µM. Format: functional.

Assay [5] concerns the target T3, Proteasome subunit beta (Trypanosoma cruzi) (UniProt O96673).
T3 sequence (whole entry): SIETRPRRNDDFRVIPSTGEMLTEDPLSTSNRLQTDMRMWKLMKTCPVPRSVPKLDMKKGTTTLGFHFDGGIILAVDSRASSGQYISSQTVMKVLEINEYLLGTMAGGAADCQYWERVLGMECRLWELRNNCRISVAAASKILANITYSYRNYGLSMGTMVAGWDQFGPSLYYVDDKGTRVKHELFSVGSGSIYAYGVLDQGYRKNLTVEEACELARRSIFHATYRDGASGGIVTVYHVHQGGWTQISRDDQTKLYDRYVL
As to the kind of experiment: Trypanosoma cruzi proteasome chymotrypsin-like activity (TcProtChymo) assay. Also: in the data most compounds retested in dose-response had high values. Format: functional. The settings on record: 9.37 µM.

Another assay is filed under the species Homo sapiens. As to the kind of experiment: To identify inhibition of the IFN signalling (Jak-Stat) pathway via expression of an eGFP reporter gene under the control of an IFN-stimulated response element (ISRE) containing MxA promoter. Format: functional. The settings on record: 30 µM.
For assay [6], the target named is T4, Tyrosyl-tRNA synthetase, putative (Trypanosoma cruzi (strain CL Brener)) (UniProt Q4DSP6).
T4 sequence (whole entry): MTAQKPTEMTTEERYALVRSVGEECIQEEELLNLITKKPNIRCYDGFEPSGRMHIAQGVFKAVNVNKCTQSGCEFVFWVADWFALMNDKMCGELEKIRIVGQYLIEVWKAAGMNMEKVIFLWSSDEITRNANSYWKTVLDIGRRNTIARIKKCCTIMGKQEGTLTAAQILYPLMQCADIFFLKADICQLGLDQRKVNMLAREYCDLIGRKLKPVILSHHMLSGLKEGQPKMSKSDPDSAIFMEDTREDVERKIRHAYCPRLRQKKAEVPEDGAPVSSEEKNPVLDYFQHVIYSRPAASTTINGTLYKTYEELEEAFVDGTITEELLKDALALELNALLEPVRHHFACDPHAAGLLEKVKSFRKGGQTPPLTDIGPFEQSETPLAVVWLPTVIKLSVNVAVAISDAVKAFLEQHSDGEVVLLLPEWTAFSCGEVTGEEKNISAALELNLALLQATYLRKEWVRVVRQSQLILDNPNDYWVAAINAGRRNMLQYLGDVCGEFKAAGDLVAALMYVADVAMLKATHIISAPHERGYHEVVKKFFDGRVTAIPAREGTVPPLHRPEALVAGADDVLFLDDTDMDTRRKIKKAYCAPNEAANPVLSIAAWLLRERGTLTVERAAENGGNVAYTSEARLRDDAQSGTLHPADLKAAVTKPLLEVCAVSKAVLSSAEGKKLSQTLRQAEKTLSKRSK
The assay can be described thus: Trypanosoma cruzi tyrosyl tRNA synthetase (TcYRS) _High Tyrosine SOP. Also: in the data most compounds retested in dose-response had high values. Format: functional. The settings on record: 30 µM.

Assay [7] addresses T4, Tyrosyl-tRNA synthetase, putative (Trypanosoma cruzi (strain CL Brener)). The assay can be described thus: Trypanosoma cruzi tyrosyl tRNA synthetase (TcYRS) SOP. The settings on record: 30 µM. Format: functional.
Assay [8] has as its target Chromo domain-containing protein 1 (Saccharomyces cerevisiae (strain ATCC 204508 / S288c) (Baker's yeast)) (UniProt P32657). As to the kind of experiment: ScCHD-1 Enzyme Inhibition Assay. Also: in the data most compounds retested in dose-response had high values. Format: functional. The settings on record: 30 µM.
Assay [9] addresses AMP-activated protein kinase, AMPK (Homo sapiens) (UniProt P54646+O43741+P54619+Q9UGJ0+Q9Y478+Q13131+Q9UGI9). As to the kind of experiment: AMP-dependent Kinase enzyme assay. An in vitro enzyme assay that detects ADP turnover that is directly proportional to AMPK activity. This uses naive AMPK that is activated during the assay with MK-8722. Format: functional. The settings on record: 30 µM.

SMILES strings stand for the structures. For some of these results: Potency and affinity values are given separately.

Chain of Chromo domain-containing protein 1 (Saccharomyces cerevisiae (strain ATCC 204508 / S288c) (Baker's yeast)) (P32657 whole entry, the tested form may be a part): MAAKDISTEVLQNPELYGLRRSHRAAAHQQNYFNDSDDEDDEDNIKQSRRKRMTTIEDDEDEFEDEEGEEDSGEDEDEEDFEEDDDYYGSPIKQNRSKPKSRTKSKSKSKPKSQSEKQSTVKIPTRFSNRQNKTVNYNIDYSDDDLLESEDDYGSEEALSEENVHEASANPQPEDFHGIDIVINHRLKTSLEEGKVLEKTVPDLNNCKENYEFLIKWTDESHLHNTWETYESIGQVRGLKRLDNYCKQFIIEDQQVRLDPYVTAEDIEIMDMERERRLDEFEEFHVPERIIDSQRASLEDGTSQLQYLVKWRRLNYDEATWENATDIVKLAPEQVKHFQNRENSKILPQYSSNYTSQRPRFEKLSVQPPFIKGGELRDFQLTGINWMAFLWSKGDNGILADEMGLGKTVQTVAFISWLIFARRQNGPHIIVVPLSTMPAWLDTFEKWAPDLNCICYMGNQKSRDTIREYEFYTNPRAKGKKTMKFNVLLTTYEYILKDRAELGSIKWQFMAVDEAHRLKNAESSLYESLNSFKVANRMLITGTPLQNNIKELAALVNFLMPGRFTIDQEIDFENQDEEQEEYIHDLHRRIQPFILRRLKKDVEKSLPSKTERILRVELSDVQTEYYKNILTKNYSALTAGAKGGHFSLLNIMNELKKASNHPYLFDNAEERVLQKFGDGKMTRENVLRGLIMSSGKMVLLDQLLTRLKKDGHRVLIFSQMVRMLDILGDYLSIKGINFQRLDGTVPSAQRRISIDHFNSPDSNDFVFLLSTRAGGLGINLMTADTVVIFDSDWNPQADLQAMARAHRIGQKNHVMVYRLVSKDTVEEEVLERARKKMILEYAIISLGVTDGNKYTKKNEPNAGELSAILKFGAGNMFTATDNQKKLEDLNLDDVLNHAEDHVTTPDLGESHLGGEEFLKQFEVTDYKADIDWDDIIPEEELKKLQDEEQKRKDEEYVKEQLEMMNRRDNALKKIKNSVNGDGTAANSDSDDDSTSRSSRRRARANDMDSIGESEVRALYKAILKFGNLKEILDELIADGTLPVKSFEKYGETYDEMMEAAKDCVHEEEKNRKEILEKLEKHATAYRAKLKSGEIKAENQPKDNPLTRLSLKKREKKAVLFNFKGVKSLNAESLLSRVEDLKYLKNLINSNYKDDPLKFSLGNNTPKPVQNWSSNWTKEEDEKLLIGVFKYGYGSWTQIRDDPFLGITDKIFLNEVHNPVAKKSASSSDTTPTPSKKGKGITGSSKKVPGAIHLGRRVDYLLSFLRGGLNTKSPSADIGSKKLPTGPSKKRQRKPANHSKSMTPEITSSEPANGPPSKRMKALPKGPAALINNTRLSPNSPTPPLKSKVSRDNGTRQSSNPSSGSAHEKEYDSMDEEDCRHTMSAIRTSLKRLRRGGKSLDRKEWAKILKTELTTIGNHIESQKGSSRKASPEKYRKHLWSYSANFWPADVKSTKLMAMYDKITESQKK
Chain of Protein translocase subunit SecA (Escherichia coli (strain K12)) (P10408 whole entry): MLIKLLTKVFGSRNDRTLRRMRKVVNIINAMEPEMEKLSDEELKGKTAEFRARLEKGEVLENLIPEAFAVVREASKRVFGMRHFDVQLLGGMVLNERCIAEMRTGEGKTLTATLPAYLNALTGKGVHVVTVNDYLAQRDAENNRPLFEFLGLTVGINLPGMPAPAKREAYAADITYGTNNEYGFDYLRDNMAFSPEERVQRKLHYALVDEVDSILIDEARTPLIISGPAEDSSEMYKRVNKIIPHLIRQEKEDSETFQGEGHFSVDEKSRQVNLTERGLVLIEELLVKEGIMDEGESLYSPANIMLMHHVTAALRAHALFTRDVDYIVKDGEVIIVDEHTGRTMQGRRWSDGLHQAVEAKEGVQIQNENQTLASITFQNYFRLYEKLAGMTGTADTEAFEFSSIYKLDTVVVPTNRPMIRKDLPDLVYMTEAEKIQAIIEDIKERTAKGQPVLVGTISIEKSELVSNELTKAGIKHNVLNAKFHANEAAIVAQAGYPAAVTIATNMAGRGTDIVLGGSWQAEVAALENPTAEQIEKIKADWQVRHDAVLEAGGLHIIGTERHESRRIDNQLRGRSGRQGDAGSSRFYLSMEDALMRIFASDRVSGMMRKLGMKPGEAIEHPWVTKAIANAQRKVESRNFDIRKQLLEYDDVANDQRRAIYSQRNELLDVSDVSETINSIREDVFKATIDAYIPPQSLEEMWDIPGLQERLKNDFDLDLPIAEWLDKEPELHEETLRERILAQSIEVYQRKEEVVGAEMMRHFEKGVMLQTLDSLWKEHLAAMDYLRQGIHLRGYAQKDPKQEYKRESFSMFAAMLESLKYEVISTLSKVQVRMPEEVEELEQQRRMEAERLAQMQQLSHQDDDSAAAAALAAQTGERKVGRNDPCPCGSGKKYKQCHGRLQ
Chain of Sialic acid-binding Ig-like lectin 9 (Homo sapiens) (Q9Y336 whole entry): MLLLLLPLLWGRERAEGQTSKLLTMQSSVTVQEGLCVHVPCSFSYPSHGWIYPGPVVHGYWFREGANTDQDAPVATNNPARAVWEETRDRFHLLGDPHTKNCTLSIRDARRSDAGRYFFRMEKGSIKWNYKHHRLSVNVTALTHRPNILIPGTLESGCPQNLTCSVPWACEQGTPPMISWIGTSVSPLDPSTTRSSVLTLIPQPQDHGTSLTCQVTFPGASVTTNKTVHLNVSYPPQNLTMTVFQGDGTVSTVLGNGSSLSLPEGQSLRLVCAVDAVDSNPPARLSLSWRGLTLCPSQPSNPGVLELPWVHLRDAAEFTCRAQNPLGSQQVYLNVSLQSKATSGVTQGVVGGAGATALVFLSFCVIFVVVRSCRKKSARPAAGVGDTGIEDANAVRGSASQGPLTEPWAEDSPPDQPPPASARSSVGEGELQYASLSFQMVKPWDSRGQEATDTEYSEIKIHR

Consider `CC(C)C(NC(=O)N1CCN(c2ccc(Cl)cc2)CC1)C(=O)NC1CC1` (stereo not drawn), for which the Percent Effect is -5.57% in [1]; 5.41% in assay [2]; 7.5% in assay [3]; 2.23% in the assay on Trypanosoma cruzi; -3.15% in [4]; 16.4% in assay [5]. The Percent Effect was 21.7% in the assay filed under Homo sapiens, 4.79% in assay [6], 19.5% in [7] and -1.96% in [8].
Regarding `Cc1ncc(-c2ccnc(N3CCN(C)CC3)n2)c(-c2cccnc2)n1`, the Percent Effect in assay [1] was -1.44%; in [2], 8%; in assay [3] it was -2.21%; in the assay on Trypanosoma cruzi, -9.24%; in assay [4], -39.9%; in [5], 8.57%. The Percent Effect in the assay listed under Homo sapiens is 8.85%; in assay [6], 4.74%; in assay [7] it was -2.56%; in assay [8], -12.5%.
With `COCCN1C[C@@H]2CN(C(=O)[C@H]3CCCO3)C[C@@H]2C1=O`, the Percent Effect in assay [1] is 0.0627%; in assay [2] it was 16.9%; in assay [3], -1.76%; in the assay with Trypanosoma cruzi, -6.38%; in assay [4], 3.65%; in assay [5] it was 24.5%. The Percent Effect was 7.75% in the assay listed under Homo sapiens, 7.73% in assay [6], 12.5% in [7] and -7.63% in [8].
As for `COc1cc(N2CCCC(c3nccn3Cc3cscn3)C2)nc(N)n1` (stereo not drawn), the Percent Effect in assay [1] was -4.57%; in assay [2] it was 5.41%; in assay [3], 16.6%; in the assay with Trypanosoma cruzi it was 6.89%; in [4], -22.7%; in assay [5] it was 15.1%. In addition, the Percent Effect in the assay filed under Homo sapiens is 25.7%; in assay [6], 6.92%; in [7], 14.6%; in [8], -3.5%.
For `Cn1nc2c(cc1=O)CN(Cc1nc(C(C)(C)C)no1)CC2`, the Percent Effect in assay [1] was -2.61%; in assay [2] it was 29.3%; in assay [3], 6.04%; in the assay on Trypanosoma cruzi, 1.41%; in [4] it was 4.88%; in assay [5], 6.19%. Besides, the Percent Effect was 21.4% in the assay listed under Homo sapiens, 1.58% in assay [6], 2.56% in [7] and -14.7% in [8].
Consider `CC(OCC1CC1)C(=O)Nc1nccn1Cc1ccccc1` (stereo not drawn), for which the Percent Effect in assay [9] came to 5.4%.
For `Cc1ccc(NC(=O)C(C)N2CCCN(c3nccs3)CC2)c(C)c1` (stereo not drawn), the Percent Effect was -1.1% in assay [1]; 15.4% in [2]; -3.51% in [3]; -1.41% in the assay with Trypanosoma cruzi; 4.51% in [4]; 14.1% in assay [5]. The Percent Effect in the assay filed under Homo sapiens is 8.08%; in [6] it was 2.39%; in [7], 6.02%; in assay [8] it was -0.819%.
Turning to `CN(CCNC(=O)Nc1nccs1)Cc1ccc(F)cc1`, the Percent Effect in assay [9] was -0.57%.
Regarding `Cc1ccccc1Cn1cnc2oc(C)c(C(=O)O)c2c1=O`, in [9], the Percent Effect was found to be 9.55%.
On to `CCOC(=O)N1CCN(C(=O)c2sc(-c3ccc(F)cc3)nc2C)CC1`, for which the Percent Effect in assay [1] was -7.21%; in assay [2] it was 5.41%; in assay [3] it was 8.85%; in the assay with Trypanosoma cruzi, -1.65%; in assay [4], 1.05%; in assay [5] it was 17.5%. For the same molecule, the Percent Effect is 1.22% in the assay filed under Homo sapiens, 4.79% in assay [6], 12.2% in [7] and -3.55% in [8].
Take `CC(C)CN1CCC2(CCN(Cc3ccsc3)CC2)C1=O`: the Percent Effect in [1] is -2.7%; in assay [2], 11.7%; in [3], 1.92%; in the assay with Trypanosoma cruzi, 0.938%; in [4], 0.913%; in [5] it was 6.78%. The Percent Effect was -29.8% in the assay filed under Homo sapiens, 8.7% in assay [6], 12.5% in assay [7] and 1.04% in [8].
Consider `Cc1cc(C)n(CC2CCCN2CCS(=O)(=O)c2ccccc2)n1` (stereo not drawn), for which the Percent Effect in assay [1] is -0.665%; in assay [2], -7.69%; in assay [3] it was -1.27%; with Trypanosoma cruzi, 0.845%; in [4] it was 9.43%; in assay [5], -2.47%. Moreover, the Percent Effect is 18.7% in the assay listed under Homo sapiens, 1.44% in assay [6], -1.21% in assay [7] and 1.56% in assay [8].
For the molecule `Cn1ccc(CN2CCC(NC(=O)NC3CCCCC3)CC2)cc1=O`, the Percent Effect in assay [1] is -2.35%; in assay [2], 10.3%; in [3], 10.4%; in the assay on Trypanosoma cruzi it was -2.16%; in assay [4] it was 6.15%; in assay [5] it was -1.28%. Also, the Percent Effect is 27.9% in the assay filed under Homo sapiens, 4.31% in assay [6], 10.8% in [7] and -1.97% in assay [8].

Values taken from ChEMBL document CHEMBL3988442, “University of Dundee, Small-Polar-MMV Screening Library” (2021).
